In the supplement of paper PMC10646978:
± gives the standard deviation.

Assays:
Conditions in all cases: modulator concentration 10 µM
[1] = system: RAW-Dual (murine macrophage reporter line); test: NF-kB reporter (SEAP) activity fold change vs agonist alone; higher = enhanced NF-kB activity
Method in brief: (§1)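 Overnight stimulation with a PRR agonist followed pre-incubation for 1 hour at 37 °C with compound at 10 μM final. This was done in RAW-Dual murine macrophage reporter cells seeded at 50 000 per well in 384-well plates. NF-κB (SEAP, QUANTI-Blue absorbance at 620 nm) and IRF (Lucia luciferase, QUANTI-Luc luminescence) were read from the supernatant. Each reporter's fold change relative to the mean agonist-only control on the same plate was averaged over replicate plates.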

[2] = system: RAW-Dual (murine macrophage reporter line); test: IRF reporter (Lucia luciferase) activity fold change vs agonist alone; higher = enhanced IRF activity
Method in brief: as §1

[3] = system: RAW-Dual (murine macrophage reporter line); test: viability score (confluency relative to resting cells, overnight) (fraction); higher = more viable, active = viable (0.7 or more)
Method in brief: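 Two confluency masks, generated with IncuCyte software over all imaged wells, were applied to IncuCyte images of RAW-Dual macrophages. The cells, in 384-well plates, had been exposed overnight to 10 μM final compound. The viability score is confluency as a fraction of resting cells, and a compound met the cutoff only with both masks above 70% of resting cells.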

[4] = agonist: CpG ODN 1826 0.5 ug/mL

| Compound | NF-kB reporter [1, 4] | NF-kB reporter ([1]; agonist: LPS 0.1 ug/mL) | NF-kB reporter ([1]; agonist: MPLA […]) | IRF reporter ([2]; agonist: 3'3'-cGAMP 10 ug/mL) | IRF reporter ([2]; agonist: LPS 0.1 ug/mL) | IRF reporter ([2]; agonist: MPLA […]) | viability score [3] |
| --- | --- | --- | --- | --- | --- | --- | --- |
| COc1ccc(CNS(=O)(=O)c2ccc3ccccc3c2)cc1 | 0.795 ± 0.074 | 0.899 ± 0.079 | 1.13 ± 0.11 | 0.974 ± 0.052 | 1.49 ± 0.11 | 1.7 ± 0.17 | 0.972 (active) |
| OCCCNCC(O)Cn1c2ccc(Br)cc2c2cc(Br)ccc21 (stereo not given) | 0.661 ± 0.043 | 0.653 ± 0.057 | 1.75 ± 0.049 | 0.626 ± 0.046 | 1.19 ± 0.073 | 1.91 ± 0.18 | 0.108 (inactive) |
| O=C(O)C=Cc1cccc(NS(=O)(=O)C=Cc2ccccc2)c1 | 1.06 ± 0.094 | 0.968 ± 0.084 | 1.33 ± 0.19 | 0.956 ± 0.07 | 1.29 ± 0.28 | 1.34 ± 0.28 | 1.02 (active) |
| CN(C)CCC(c1ccccc1)c1ccccn1.O=C(O)/C=C\C(=O)O (stereo not given) | 0.373 ± 0.016 | 0.227 ± 0.018 | 0.65 ± 0.036 | 0.0231 ± 0.0026 | 0.0283 ± 0.0046 | 0.0354 ± 0.0064 | 0.377 (inactive) |
| COCCCC/C(=N\OCCN)c1ccc(C(F)(F)F)cc1.O=C(O)/C=C\C(=O)O | 0.903 ± 0.072 | 0.902 ± 0.042 | 1.23 ± 0.15 | 0.829 ± 0.04 | 1.42 ± 0.083 | 1.67 ± 0.14 | 0.985 (active) |
| COC(CNS(=O)(=O)c1ccccc1Br)c1ccc(Cl)s1 (stereo not given) | 0.968 ± 0.32 | 1.08 ± 0.1 | 1.07 ± 0.071 | 1.18 ± 0.039 | 1.01 ± 0.12 | 1.21 ± 0.24 | 0.959 (active) |
| CN(c1ccccc1)c1nnc(C(C)(C)C)c(=O)[nH]1 | 1.05 ± 0.079 | 0.951 ± 0.076 | 1.01 ± 0.048 | 1.03 ± 0.039 | 0.908 ± 0.11 | 0.863 ± 0.24 | 0.994 (active) |
| O=C1c2ccccc2C(=O)C1c1ccccc1 | 1.36 ± 0.21 | 1.01 ± 0.085 | 1.32 ± 0.15 | 0.856 ± 0.03 | 1.18 ± 0.1 | 0.968 ± 0.14 | 0.996 (active) |
| CN1CCN(C(CC(=O)Nc2cccc(C(F)(F)F)c2)C(=O)O)CC1 (stereo not given) | 1.02 ± 0.051 | 1.09 ± 0.086 | 0.859 ± 0.038 | 0.979 ± 0.049 | 1.16 ± 0.1 | 1.17 ± 0.26 | 0.999 (active) |
| O=C(c1ccccc1)C1OC1(CBr)c1ccccc1 (stereo not given) | 1.06 ± 0.06 | 0.76 ± 0.052 | 0.663 ± 0.039 | 0.0937 ± 0.0033 | 0.69 ± 0.072 | 0.913 ± 0.17 | 0.833 (active) |
| Cc1nnc(C(=O)NC(C)(C)c2nc(C(=O)NCc3ccc(F)cc3)c(O)c(=O)n2C)o1 | 1.08 ± 0.19 | 1.09 ± 0.13 | 0.935 ± 0.056 | 0.878 ± 0.029 | 1.27 ± 0.15 | 0.988 ± 0.076 | 0.992 (active) |
| Cc1nnc(NC(=O)CSc2nc3ccccc3[nH]2)s1 | 1.11 ± 0.094 | 1.01 ± 0.073 | 0.954 ± 0.078 | 1.14 ± 0.22 | 1.01 ± 0.13 | 1.05 ± 0.2 | 0.995 (active) |
| O=C(NCC(O)c1ccc(C(F)(F)F)cc1)c1cc(Br)cs1 (stereo not given) | 0.931 ± 0.047 | 0.981 ± 0.077 | 0.865 ± 0.043 | 1.14 ± 0.058 | 1.21 ± 0.077 | 1.22 ± 0.14 | 0.66 (inactive) |
| Cc1ccc(NC(=O)CSc2nc3ccccc3[nH]2)cc1.Cl | 1.28 ± 0.37 | 1.15 ± 0.1 | 1.02 ± 0.068 | 0.764 ± 0.036 | 1.19 ± 0.13 | 1.42 ± 0.16 | 0.388 (inactive) |
| CCCCOc1ccc(C(=O)Nc2cc(-c3nc4ccccc4o3)ccc2OC)cc1 | 1.08 ± 0.066 | 1.08 ± 0.089 | 0.965 ± 0.025 | 0.965 ± 0.042 | 1.06 ± 0.049 | 1.02 ± 0.098 | 1 (active) |
